Rows were chosen to be rich in hits. Some 11% of all compounds tested hit in one or more screens of this group.
BAZ2B inh = qHTS Assay for Inhibitors of BAZ2B. AID 504333, 2011. 360,000 compounds, 4.4% hits. Potency, µM (titrated, usually from 114 µM), without a hit: top-dose activity change, negative = inhibition, most hits filed as inhibitors. AlphaScreen BAZ2B-H3K14Ac peptide displacement; further: potency means the concentration at half of the fitted maximal effect; on the % scale 0 is the no-effect control and ±100 the full control effect; nearly all actives have a fitted effect of over 60% in size
Target sequence (Q9UIF8 whole entry, looked up): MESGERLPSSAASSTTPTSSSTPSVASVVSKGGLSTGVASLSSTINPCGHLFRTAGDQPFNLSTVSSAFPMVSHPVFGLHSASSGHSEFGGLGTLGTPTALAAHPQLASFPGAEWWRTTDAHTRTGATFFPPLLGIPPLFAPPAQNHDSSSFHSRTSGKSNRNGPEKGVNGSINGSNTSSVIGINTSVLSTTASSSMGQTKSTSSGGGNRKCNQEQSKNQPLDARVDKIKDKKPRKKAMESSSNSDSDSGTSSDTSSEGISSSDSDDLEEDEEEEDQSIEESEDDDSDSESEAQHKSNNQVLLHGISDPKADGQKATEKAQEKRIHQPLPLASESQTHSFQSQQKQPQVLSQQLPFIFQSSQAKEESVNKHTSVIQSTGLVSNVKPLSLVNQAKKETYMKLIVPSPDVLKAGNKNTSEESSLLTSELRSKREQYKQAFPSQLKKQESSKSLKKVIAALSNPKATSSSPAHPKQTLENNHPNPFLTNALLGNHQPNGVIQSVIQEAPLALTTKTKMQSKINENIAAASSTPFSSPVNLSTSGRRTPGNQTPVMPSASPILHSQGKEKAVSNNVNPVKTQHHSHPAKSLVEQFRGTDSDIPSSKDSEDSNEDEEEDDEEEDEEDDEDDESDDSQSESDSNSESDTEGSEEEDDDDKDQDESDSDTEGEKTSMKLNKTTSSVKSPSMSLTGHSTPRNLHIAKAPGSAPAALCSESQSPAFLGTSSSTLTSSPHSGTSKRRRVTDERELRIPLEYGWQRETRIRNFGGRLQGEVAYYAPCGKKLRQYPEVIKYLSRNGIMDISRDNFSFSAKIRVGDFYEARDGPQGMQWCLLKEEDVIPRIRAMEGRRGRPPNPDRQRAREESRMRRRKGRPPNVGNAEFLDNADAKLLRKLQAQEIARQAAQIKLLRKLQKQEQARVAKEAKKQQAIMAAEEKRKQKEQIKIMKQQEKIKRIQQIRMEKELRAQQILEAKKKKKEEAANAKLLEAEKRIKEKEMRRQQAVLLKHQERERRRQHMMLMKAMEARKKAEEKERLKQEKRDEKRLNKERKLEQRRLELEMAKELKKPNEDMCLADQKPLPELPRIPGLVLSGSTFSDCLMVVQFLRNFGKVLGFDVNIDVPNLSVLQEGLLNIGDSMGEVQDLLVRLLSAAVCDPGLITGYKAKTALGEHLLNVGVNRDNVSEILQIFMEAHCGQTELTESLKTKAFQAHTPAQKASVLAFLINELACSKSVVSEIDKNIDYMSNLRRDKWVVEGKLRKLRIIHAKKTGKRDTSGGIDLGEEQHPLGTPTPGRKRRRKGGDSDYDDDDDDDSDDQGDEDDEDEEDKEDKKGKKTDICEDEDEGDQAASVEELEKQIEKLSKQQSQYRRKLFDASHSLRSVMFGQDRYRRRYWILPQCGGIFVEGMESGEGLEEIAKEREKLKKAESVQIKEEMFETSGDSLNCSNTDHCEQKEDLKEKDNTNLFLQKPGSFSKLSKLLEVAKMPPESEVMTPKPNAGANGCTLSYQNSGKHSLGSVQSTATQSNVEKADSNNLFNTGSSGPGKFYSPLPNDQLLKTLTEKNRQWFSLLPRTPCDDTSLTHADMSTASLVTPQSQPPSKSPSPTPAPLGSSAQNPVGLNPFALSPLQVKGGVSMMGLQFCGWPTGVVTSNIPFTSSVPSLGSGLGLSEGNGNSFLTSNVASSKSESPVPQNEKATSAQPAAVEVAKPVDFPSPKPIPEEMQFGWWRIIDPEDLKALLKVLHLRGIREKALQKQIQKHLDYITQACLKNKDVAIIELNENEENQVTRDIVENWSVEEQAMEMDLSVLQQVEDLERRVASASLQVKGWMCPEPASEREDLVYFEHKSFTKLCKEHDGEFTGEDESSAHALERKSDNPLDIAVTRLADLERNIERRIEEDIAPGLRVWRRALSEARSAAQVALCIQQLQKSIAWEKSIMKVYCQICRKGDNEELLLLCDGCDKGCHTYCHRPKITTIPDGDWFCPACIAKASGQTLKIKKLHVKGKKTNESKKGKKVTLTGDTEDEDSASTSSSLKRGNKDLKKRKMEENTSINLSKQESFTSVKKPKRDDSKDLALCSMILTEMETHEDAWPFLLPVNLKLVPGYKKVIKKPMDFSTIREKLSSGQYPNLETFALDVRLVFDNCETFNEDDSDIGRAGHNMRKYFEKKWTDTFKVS
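AlphaScreen displacement of biotin-H3(5-23)K14Ac peptide (50 nM final) from BAZ2B (50 nM final) in PBS pH 7.4, 0.01% Tween-20; complex preformed 30 min RT, then compounds (top 110 uM) 30 min RT, beads 20 min dark.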
JMJD2A Tudor inh = qHTS Assay for Inhibitors of JMJD2A-Tudor Domain | AlphaScreen JMJD2A-Tudor / H3K4me3 peptide binding | Potency, µM (highest dose often 114 µM), for inactives: at the highest dose activity change, negative = inhibition, most hits filed as inhibitors | 390,000 compounds, 4.4% hits; further: potency means the concentration at half of the fitted maximal effect; on the % scale 0 is the no-effect control and ±100 the full control effect; nearly all actives have a fitted effect of over 50% in size
G9a block = qHTS Assay for Inhibitors of Histone Lysine Methyltransferase G9a | 350,000 compounds, 8.8% hits | G9a H3K9 monomethylation, AlphaScreen, 2 h | Histone-lysine N-methyltransferase EHMT2 (Homo sapiens), Q96KQ7 | Potency, µM (series often up to 102 µM), for the others: at the highest dose activity, negative = inhibition, actives largely listed as inhibitors; further: potency means the concentration at half of the fitted maximal effect; on the % scale 0 is the no-effect control and ±100 the full control effect; nearly all actives have a fitted effect of over 75% in size
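Chemiluminescent proximity detection of H3K9 monomethylation, read after 10 min bead incubation in the dark. Reaction: 20 nM G9a, 500 nM biotin-H3K9 peptide, 20 uM SAM cofactor, 2 h, room temperature, following 15 min enzyme-compound preincubation.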
L3MBTL1 block = qHTS Assay for the Inhibitors of L3MBTL1; Lethal(3)malignant brain tumor-like protein 1 (Homo sapiens), Q9Y468; AlphaScreen L3MBTL1–H3K9me1 peptide binding; Potency, µM (series often up to 57.1 µM), without a hit: top-dose activity, negative = inhibition, actives largely listed as inhibitors; 230,000 compounds, 0.66% hits; further: potency means the concentration at half of the fitted maximal effect; on the % scale 0 is the no-effect control and ±100 the full control effect; nearly all actives have a fitted effect of over 60% in size
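First, the protein-peptide complex forms for 30 min at room temperature (L3MBTL1 50 nM, biotinylated H3K9me1 peptide 75 nM). Next, compounds are pin-transferred and incubated 30 min. Finally, AlphaScreen beads are added and read after 30 min.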
PI5P4Ka inh = qHTS for Inhibitors of phosphatidylinositol 5-phosphate 4-kinase (PI5P4K) | AID 652105, 2013 | max response, % | 330,000 compounds, 1.2% hits | PI5P4Kalpha enzyme, ADP-Glo luminescence, 60 min; hits give low values; active means max response of -50% or lower; inconclusive means between -30% and -50%; inactive means -30% or higher; further: value at the top dose of about 77 µM; on the % scale 0 is the no-effect control and ±100 the full control effect
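Controls without substrate or without enzyme flank wells where PI5P4Kalpha converts substrate using 5 microM ATP (final). Incubation lasts 60 minutes at room temperature; ADP formed is read by ADP-Glo luminescence.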
HP1b binding inh = HTS for Inhibitors of HP1-beta Chromodomain Interactions with Methylated Histone Tails | Chromobox protein homolog 1 (Homo sapiens), P83916 | AlphaScreen HP1-beta / biotin-H3K9me3 peptide binding | Potency, µM (highest dose often 114 µM), for inactives: at the highest dose activity change, negative = inhibition, hits mostly inhibitors | 390,000 compounds, 0.56% hits | AID 540317, 2011; further: potency means the concentration at half of the fitted maximal effect; nearly all actives have a fitted effect of over 70% in size
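HP1-beta protein (50 nM final) preincubated 30 min at room temperature with biotinylated H3(1-18)K9me3 peptide (50 nM) in PBS pH 7.4, 0.01% Tween-20, then compound added for 30 min. AlphaScreen streptavidin donor/nickel chelate acceptor beads (10 ug/mL final), 30 min dark, luminescence read.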
The depositor's hits bear a star; u = inconclusive; x = not tested or not shown; [ ] = another dose, or the depositor's remark. Unless noted, the call rests on the fitted dose curve; in most records, active means well fitted inhibition curve with a large enough effect; inconclusive means small, poorly fitted or top-dose-only effect; inactive means no such curve, though single readings can be large or run the other way.

SMILES	BAZ2B inh	JMJD2A Tudor inh	G9a block	L3MBTL1 block	PI5P4Ka inh	HP1b binding inh
O=C(c1ccncc1)N1CCC[C@@]2(CCN(c3ccccn3)C2)C1	x	x	13.1%[12.7 µM]	x	x	x
O=C(CNC1CCCCC1)N1CCc2ccccc2C1	70.8µM*	3.16µM*	-45.7%[12.7 µM]	x	2.3	-10.1%
Cc1ccc(S(=O)(=O)c2nc(-c3ccco3)oc2SC(C)C)cc1	-13.8%	-15.7%	44.7µM*	x	u	14.3%
COc1ccccc1NC(=O)CSc1nc2c(oc3ccccc32)c(=O)n1-c1ccccc1F	-3.7%	-22.2%	-4.3%[59 µM]	x	x	4.2%
COc1ccc(OC)c(NC(=O)c2cnc(N3CCCCC3)c3ccccc23)c1	-18.6%	-14.8%	-4.4%[59 µM]	x	x	25.3%[57 µM]
Cc1cc([N+](=O)[O-])c(C)cc1-c1ccc(/C=N/n2cnnc2)o1	-23.3%	-27.8%	u	-4.7%	-10.3	2.6%
Cc1ccc2c(C)nc(/N=C(\N)NC(=O)N3c4ccccc4Sc4ccccc43)nc2c1	-4.3%	-28.1%	6.5%[59 µM]	-8.9%	4.8	-6.1%
COc1ccc2nc(N(Cc3ccccc3)C(=O)CCNC(C)=O)sc2c1	-34.3%	-9.7%	31.6µM*	x	-1.3	21.3%
N#C/C(=C\c1ccncc1)c1nc2ccccc2c(=O)[nH]1	u	-7.7%	25.1µM*	u	-0.4	36.7%
COc1cccc(CN2CCNC(=O)C2CC(=O)NCCc2ccccn2)c1 (stereo not given)	-5.4%	-5.6%	u	7.6%	3.6	33.0%
COc1ccccc1N1CCN(S(=O)(=O)c2cccs2)CC1	4.6%	-7.3%	1.7%[59 µM]	x	x	25.7%
COC(=O)/C=C1\OC(c2ccccc2)=CC1=O	u	x	3.98µM*	1.0%	x	x
CCOc1ccc(NC(=O)c2sc3nc4n(c(=O)c3c2C)CCCC4)cc1	31.6µM*	u	15.8µM*	x	x	57.3%
CCOC(=O)c1ccc(N2C(=O)c3n[nH]c(C)c3C2c2ccc(OCC)cc2)cc1 (stereo not given)	x	u	-27.8%[59 µM]	x	x	29.4%
CCc1ccccc1NC(=S)N1CCN(c2ccccn2)CC1	-3.6%	-19.1%[57.1 µM]	14.9%[59 µM]	-2.8%	7.1	20.1%
O=C1CCCC2(O)C1C(c1cccc(Br)c1)NC(=O)N2Cc1ccccc1 (stereo not given)	30.2%	7.0%	44.7µM*	22.9%	4.5	51.0%
Cc1ccc(CNC(=O)CN2C(=O)COc3ccc(S(=O)(=O)Nc4ccccc4)cc32)cc1	-24.2%	-21.0%	-22.2%[59 µM]	x	x	2.2%
COc1cc(/C=N/NC(=O)CCN2CCN(C(c3ccccc3)c3ccccc3)CC2)ccc1O	u	u	79.4µM*	u	0.5	-11.9%
O=C(CCS(=O)(=O)c1ccccc1)Nc1nc(-c2ccccn2)cs1	x	89.1µM*	x	x	-3.2	29.9%
O=C(COC(=O)c1cccc(Br)c1)NCCC1=CCCCC1	x	-5.2%	2.7%	-16.2%	4.7	19.5%
CC1(c2ccc(OC(F)F)cc2)NC(=O)N(CC(=O)Nc2ccc3[nH]c(=O)[nH]c3c2)C1=O (stereo not given)	-6.1%	-25.6%	56.2µM*	3.8%	-3.9	-14.9%
Cc1ccc(-c2[nH]ncc2CNC(C)c2ccccc2)cc1 (stereo not given)	x	4.47µM*	x	x	x	u
CCOC(=O)C1CCN(S(=O)(=O)c2cc(-c3onc(C)c3C)ccc2C)CC1	12.8%	21.4%	10.3%[59 µM]	x	x	52.5%
O=C1CN(C(=S)Nc2ccccc2Cl)CCN1	-28.3%	-8.5%	44.7µM*	7.3%	4.0	38.6%
CCSc1nnc([C@H](Cc2ccccc2)NC(=O)OC(C)(C)C)o1	3.8%	-11.9%	-1.1%[59 µM]	x	x	15.9%
SMILES	BAZ2B inh	JMJD2A Tudor inh	G9a block	L3MBTL1 block	PI5P4Ka inh	HP1b binding inh
CC(C)C[C@@H](CNCC(=O)[C@H](CC(C)C)NC(=O)c1[nH]cnc1C(=O)N[C@H](CN)CC(C)C)NC(=O)c1nc[nH]c1C(=O)N[C@@H](CC(=O)O)C(=O)O	x	79.4µM*	x	x	-12.1	37.8%
CCCCC(CC)C/C=C1\CC(C(=O)OCC)Oc2ccccc21 (stereo not given) (tested in a mixture with another compound)	x	x	66.9%	x	x	x
Cc1ccc(S(=O)(=O)NN2C(=O)c3ccccc3NC2c2ccccc2F)cc1 (stereo not given)	50.1µM*	-4.9%	6.4%	x	-7.7	40.9%
Cc1ccc(C(C)C)c(OCC(=O)NCC2(N3CCOCC3)CCCCC2)c1	11.9%	-18.2%	-3.8%[59 µM]	x	x	38.1%
Cc1ccc(N2CCN(CC3CC=CCC3)CC2)cc1 (stereo not given)	u	u	-11.7%[59 µM]	-8.4%	x	u
C/C(=C/c1ccccc1)C(=O)N1CCC(C)CC1	-2.9%	-0.3%	23.8%	5.1%	0.4	40.0%
O=C(NNc1ccc(C(F)(F)F)cc1[N+](=O)[O-])c1ccc(NS(=O)(=O)c2ccc(F)cc2)cc1	10µM*	22.4µM*	25.1µM*	u	u	u
O=[N+]([O-])c1ccc(Nc2c3ccccc3nc3ccccc23)cc1	u	u	12.6µM*	x	2.0	-20.3%
O=C(O)c1ccc(/C=N/Nc2ncc(C(F)(F)F)cc2Cl)cc1	-17.3%	-12.7%	31.6µM*	8.9%	-4.6	31.8%
c1ccc(-n2c(Cc3cn4ccsc4n3)nnc2N2CCOCC2)cc1	u	50.1µM*	u	-1.2%	x	22.6%
CCN1CCCc2cc(CN(CCN3CCOCC3)C(=O)Nc3ccc(C)c(C)c3)ccc21	44.7µM*	28.2µM*	8.91µM*	x	25.5	u
Cc1ccc(-c2nn(-c3cc(N4CCNCC4)ccc3[N+](=O)[O-])c(=O)c3ccccc23)cc1	-36.9%	u	31.6µM*	-15.9%	16.5	u
CC(=O)Nc1cccc(C(=O)N/N=C/c2cccc(C)n2)c1	46.9%	12.6µM*	-30.0%	x	-17.0	1.7%
CCN(CC)Cc1oc(-c2ccccc2)cc1C(=O)O	-5.7%	56.2µM*	x	-3.2%	-9.4	-7.6%
COc1ccc(N2CCN(c3ccc(-c4nc(-c5ccccc5)no4)cc3[N+](=O)[O-])CC2)cc1	-38.8%	-21.2%	-42.4%[59 µM]	x	x	-0.3%
CCOc1ccccc1-c1cc(-c2n[nH]c(=S)n2CC)c2ccccc2n1	-37.3%	44.7µM*	10µM*	-4.7%	-2.7	16.6%

Source: PubChem BioAssay
